TLR4 MyD88 comp – TLR4-MyD88 interaction inhibition in cells; AID 861; inhibition, % at 8.4 µM; hit rate 0.18% among 200,000; HeLa CL3-4 TLR4/MyD88 BLA complementation, FRET ratio; O00206+Q99836; in the data active = inhibition above about 25%
B2AR ag – activates human beta-2 adrenergic receptor causing internalization | P07550 | Am2.2-beta2AR cells, FAP receptor internalization, flow cytometry | response, % (test concentration not listed) | AID 504454 | hit rate 0.43% among 340,000;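 active = response above a set limit, near 3 SD of response in nonfluorescent compounds, cut at about 42% in these data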
ABHD5 PLIN5 PPI – ABHD5-PLIN5 protein interaction inhibition; Q00G26+Q8WTS1; Split G. princeps luciferase complementation, luminescence, 4 h; inhibition, % at 4 µM; hit rate 0.78% among 360,000; AID 602281;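 active = inhibition above the mean inhibition across every tested compound plus 3 SD, cut at about 22% in these data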
NOD2-RIPK2 inh – NOD2-RIPK2 protein interaction inhibition. O43353. CHO BLA complementation NOD2-RIPK2, CCF4 ratio. inhibition, % at 4.98 µM. hit rate 0.38% among 360,000; in the data active = inhibition above about 21%
TLR9-MyD88 inh – TLR9-MyD88 interaction inhibition | CHO BLA complementation TLR9-MyD88, CCF4 FRET ratio | Q9NR96+Q99836 | AID 504734 | inhibition, % at 4.98 µM | hit rate 0.21% among 340,000;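 active = inhibition above the mean over all tested compounds plus 3 SD, cut at about 21% in these data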
NTR1 agonist – NTR1 (human) agonism; activation, % at 20 µM; NTR1-U2OS beta-arrestin-GFP spot imaging, agonist mode; hit rate 0.17% among 330,000; P30989; AID 493036;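 active = activation at or above 40% of the spot to cytoplasm intensity ratio, with at least 20 cells analyzed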
Hits are given with their value; ! = repeats disagree. Rows were chosen to be rich in hits. Some 1.5% of all compounds tested hit in one or more screens of this group.

Screening COc1ccc(CN2C[C@@H](CO)O[C@@H](n3cnc4c(NCc5ccco5)ncnc43)C2)cc1 returned ABHD5 PLIN5 PPI inactive and NOD2-RIPK2 inh inactive.
For CC(=O)N1CCN(Cc2nc3cc(NC(=O)c4ccccc4)ccc3n2C)CC1 the results were TLR4 MyD88 comp inactive, B2AR ag inactive, ABHD5 PLIN5 PPI inactive, NOD2-RIPK2 inh inactive, TLR9-MyD88 inh inactive and NTR1 agonist inactive.
`CCCC(=O)N1CCOCC1c1cc(C(=O)NCc2ccccc2)no1` (centres undefined) gave ABHD5 PLIN5 PPI inactive and NOD2-RIPK2 inh inactive.
For CCOc1ccc(Nc2c3ccccc3nc3ccccc23)cc1 the results were B2AR ag 51.9, ABHD5 PLIN5 PPI inactive, NOD2-RIPK2 inh inactive, TLR9-MyD88 inh inactive and NTR1 agonist inactive.
`O=C(CSc1nnc(CNc2ccc(F)cc2)n1Cc1ccco1)NC1CC1` gave TLR4 MyD88 comp inactive, B2AR ag inactive, ABHD5 PLIN5 PPI 22.1, NOD2-RIPK2 inh inactive, TLR9-MyD88 inh inactive and NTR1 agonist inactive.
CCCCn1c(SCC(=O)Nc2sc3c(c2C(N)=O)CCC3)nnc1-c1ccccc1 was read as TLR4 MyD88 comp inactive, B2AR ag inactive, ABHD5 PLIN5 PPI 22.0, NOD2-RIPK2 inh inactive, TLR9-MyD88 inh inactive and NTR1 agonist inactive.
For Cc1ccc(F)c(S(=O)(=O)NC(=O)C2(C)CCN2C(=O)CCC2CCCC2)c1 (centres undefined) the results were ABHD5 PLIN5 PPI inactive and NOD2-RIPK2 inh inactive.
CCCCCCCCCCCCCCCC[n+]1cccc(C(=O)N(CC)CC)c1 was read as TLR4 MyD88 comp inactive, B2AR ag inactive, ABHD5 PLIN5 PPI 45.2!, NOD2-RIPK2 inh inactive, TLR9-MyD88 inh inactive and NTR1 agonist inactive.
Screening CCN(CC)CCOc1ccc(/C(=C(/Cl)c2ccccc2)c2ccccc2)cc1 returned B2AR ag inactive, ABHD5 PLIN5 PPI 51.1!, NOD2-RIPK2 inh inactive, TLR9-MyD88 inh inactive and NTR1 agonist inactive.
CCOc1ccc(-n2c(C)cc(C(=O)CCl)c2C)cc1 was read as TLR4 MyD88 comp inactive, B2AR ag 45.8, ABHD5 PLIN5 PPI inactive, NOD2-RIPK2 inh inactive, TLR9-MyD88 inh inactive and NTR1 agonist inactive.
For O=C(Oc1c(CN2CCOCC2)cc(Cl)c2cccnc12)c1ccccc1 the results were TLR4 MyD88 comp inactive, B2AR ag inactive, ABHD5 PLIN5 PPI inactive, NOD2-RIPK2 inh inactive, TLR9-MyD88 inh inactive and NTR1 agonist inactive.
For C=CCn1c(-c2ccccc2)c[nH]c1=S the results were TLR4 MyD88 comp inactive, B2AR ag inactive, ABHD5 PLIN5 PPI inactive, NOD2-RIPK2 inh inactive, TLR9-MyD88 inh inactive and NTR1 agonist inactive.
Screening CC(C)c1ccc2c(c1)CCC1C(C)(CN)CCCC21C (centres undefined) returned B2AR ag 43.5, ABHD5 PLIN5 PPI inactive, NOD2-RIPK2 inh inactive and TLR9-MyD88 inh inactive.
Screening COc1ccccc1N1CCN(C(=O)COc2cc(C)ccc2C)CC1 returned TLR4 MyD88 comp inactive, B2AR ag inactive, ABHD5 PLIN5 PPI inactive, NOD2-RIPK2 inh inactive, TLR9-MyD88 inh inactive and NTR1 agonist inactive.
O=C(NCC1CC1)C1Cc2c(-c3ccc4c(c3)OCO4)ccnc2O1 (centres undefined) was read as ABHD5 PLIN5 PPI inactive and NOD2-RIPK2 inh inactive.
For COC(=O)CCSc1cc(NCCOC(C)=O)c([N+](=O)[O-])c2nonc12 the results were TLR4 MyD88 comp inactive, B2AR ag 61.5, ABHD5 PLIN5 PPI inactive, NOD2-RIPK2 inh inactive, TLR9-MyD88 inh inactive and NTR1 agonist inactive.
COc1ccc(C2Nc3ccccc3C(=O)N2Cc2ccco2)cc1COc1ccccc1F (centres undefined) was read as TLR4 MyD88 comp inactive, B2AR ag inactive, ABHD5 PLIN5 PPI 23.1, NOD2-RIPK2 inh inactive, TLR9-MyD88 inh inactive and NTR1 agonist inactive.
`COC(=O)c1c(C)oc2ccc(N(C(=O)Oc3ccccc3)S(=O)(=O)c3ccc(Cl)c([N+](=O)[O-])c3)cc12` gave TLR4 MyD88 comp inactive, B2AR ag 60.4, ABHD5 PLIN5 PPI inactive, NOD2-RIPK2 inh inactive, TLR9-MyD88 inh inactive and NTR1 agonist inactive.
For COc1ccc2nc(C)cc(N/N=C/c3ccccc3)c2c1 the results were B2AR ag 47.4, ABHD5 PLIN5 PPI inactive, NOD2-RIPK2 inh inactive, TLR9-MyD88 inh inactive and NTR1 agonist inactive.
COc1cccc(C(O)c2ncc(-c3ccccc3Cl)[nH]2)c1 (centres undefined) was read as ABHD5 PLIN5 PPI inactive and NOD2-RIPK2 inh inactive.
COC(=O)c1ccc(Cn2c(C)c(C(=O)NCc3ccc(Cl)c(Cl)c3)sc2=O)o1 was read as ABHD5 PLIN5 PPI inactive and NOD2-RIPK2 inh inactive.
`CCCCNC(=O)CNC(=S)N(Cc1ccccc1)Cc1cccnc1` gave TLR4 MyD88 comp inactive, B2AR ag 51.7, ABHD5 PLIN5 PPI inactive, NOD2-RIPK2 inh inactive, TLR9-MyD88 inh inactive and NTR1 agonist inactive.
COC(=O)/C=C\C(C#N)(C#N)N=Cc1ccc(OC)cc1 was read as B2AR ag 47.1, ABHD5 PLIN5 PPI inactive, NOD2-RIPK2 inh inactive and TLR9-MyD88 inh inactive.
For O=C(Nc1ccccc1)OC[C@@H]1C=CS(=O)(=O)N1Cc1ccc(Br)cc1 the results were ABHD5 PLIN5 PPI inactive and NOD2-RIPK2 inh inactive.
For CC(=O)Nc1ccc(C=CC=Cc2cccc([N+](=O)[O-])c2)cc1 the results were B2AR ag inactive, ABHD5 PLIN5 PPI 22.1, NOD2-RIPK2 inh inactive and TLR9-MyD88 inh inactive.
`Cc1c(CCCl)c(Cl)n2c(nc3ccccc32)c1C#N` gave B2AR ag 57.1, ABHD5 PLIN5 PPI inactive, NOD2-RIPK2 inh inactive and TLR9-MyD88 inh inactive.
O=C1NC[C@H](CCCCN2CCN(CCc3ccc(O)cc3)C(=O)C2=O)N(CCc2ccc(O)cc2)C1=O was read as ABHD5 PLIN5 PPI inactive and NOD2-RIPK2 inh inactive.
Screening O=C(Nc1cc(S(=O)(=O)Nc2ccc(Cl)cc2)ccc1N1CCCCC1)c1ccc(F)cc1 returned TLR4 MyD88 comp inactive, B2AR ag inactive, ABHD5 PLIN5 PPI inactive, NOD2-RIPK2 inh inactive, TLR9-MyD88 inh inactive and NTR1 agonist inactive.
For COc1ccc(-c2cc(C(F)(F)F)n3ncc(C(=O)NCc4ccco4)c3n2)cc1 the results were TLR4 MyD88 comp inactive, B2AR ag inactive, ABHD5 PLIN5 PPI 22.9, NOD2-RIPK2 inh inactive, TLR9-MyD88 inh inactive and NTR1 agonist inactive.
CC1CCN(S(=O)(=O)c2ccc3c(c2)C(Cl)(Cl)C(=O)N3)CC1 was read as ABHD5 PLIN5 PPI inactive, NOD2-RIPK2 inh inactive and TLR9-MyD88 inh inactive.
Screening O=C(Nc1ccc(Oc2ccccc2)cc1)c1csc([C@@H]2O[C@H](CO)[C@H](O)[C@H](O)[C@H]2O)n1 returned ABHD5 PLIN5 PPI inactive and NOD2-RIPK2 inh inactive.
Screening Cn1cnnc1SCc1ccc(C(=O)N=Nc2c(O)n(C)c3ccccc23)cc1 returned TLR4 MyD88 comp inactive, B2AR ag 100.1, ABHD5 PLIN5 PPI inactive, NOD2-RIPK2 inh inactive, TLR9-MyD88 inh inactive and NTR1 agonist inactive.
Screening CCc1ccc(Nc2cc(C)nc3ncnn23)cc1 returned B2AR ag inactive, ABHD5 PLIN5 PPI inactive, NOD2-RIPK2 inh inactive, TLR9-MyD88 inh inactive and NTR1 agonist inactive.
CS(=O)(=O)c1ccc(C(=O)Nc2nc(-c3ccco3)c(-c3ccco3)s2)cc1 was read as B2AR ag inactive, ABHD5 PLIN5 PPI 22.4, NOD2-RIPK2 inh inactive, TLR9-MyD88 inh inactive and NTR1 agonist inactive.
For NC(=O)CC(NC(=O)Cc1ccc(Cl)cc1)c1ccc(NC2CCCCCCC2)c([N+](=O)[O-])c1 (centres undefined) the results were B2AR ag inactive, ABHD5 PLIN5 PPI inactive, NOD2-RIPK2 inh inactive, TLR9-MyD88 inh inactive and NTR1 agonist inactive.
